Measurements: the supplement of paper PMC10849652
The full data set covers some 8,800 targets. This sample favours those with a hit. About 0.5% of all pairs of compound and target were hits. Values without a mark were called inactive.

Legend:
Experiment in all cases: log2 fold change, soluble protein after heating vs DMSO (PISA); higher = thermal stabilisation; K562 lysate, 10 uM; active = over 0.2 and 3.5 SD of the protein, either way, in both replicates (recomputed)
nilotinib = compound: Cc1cn(-c2cc(NC(=O)c3ccc(C)c(Nc4nccc(-c5cccnc5)n4)c3)cc(C(F)(F)F)c2)cn1 [nilotinib]
In short: (§1)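 Following dounce homogenisation of K562 pellets in PBS pH 7.4 with 1 mM MgCl2, crude extract at 1 mg/mL protein was incubated for 30 min with 10 μM compound. Aliquots were then heated for 3 min over 48°C-58°C and pooled, NP-40 was added to 0.5% at 4°C, and soluble protein was recovered as the supernatant at 21,000xg for 90 min. Channel-sum-equalised TMTpro 16plex LC-MS/MS quantified this protein. Each value, from duplicates, is a log-two fold change in thermal stability relative to solvent controls.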

[1] = compound: Cc1nc(Nc2n[nH]c3c2CN(C(=O)N[C@H](CN(C)C)c2ccccc2)C3(C)C)c2sccc2n1
In short: as §1

dasatinib = compound: Cc1nc(Nc2ncc(C(=O)Nc3c(C)cccc3Cl)s2)cc(N2CCN(CCO)CC2)n1 [dasatinib]
In short: as §1

[2] = compound: Cc1ncc(-c2ccnc(Nc3ccc(S(C)(=O)=O)cc3)n2)n1C(C)C
In short: as §1

[3] = compound: Cn1cc(-c2ccc3c(c2)CCN3C(=O)Cc2cccc(C(F)(F)F)c2)c2c(N)ncnc21
In short: as §1

quisinostat = compound: Cn1cc(CNCC2CCN(c3ncc(C(=O)NO)cn3)CC2)c2ccccc21 [quisinostat]
In short: as §1

tipifarnib = compound: Cn1cncc1[C@@](N)(c1ccc(Cl)cc1)c1ccc2c(c1)c(-c1cccc(Cl)c1)cc(=O)n2C [tipifarnib]
In short: as §1

[4] = compound: NC(=O)Nc1cc(-c2cccc(F)c2)sc1C(=O)N[C@H]1CCCNC1
In short: as §1

[5] = compound: NC(=O)c1cnc(N[C@@H]2CCCC[C@@H]2N)nc1Nc1cccc(-n2nccn2)c1
In short: as §1

[6] = compound: NC1(c2ccc(-c3nc4ccn5c(=O)[nH]nc5c4cc3-c3ccccc3)cc2)CCC1
In short: as §1

[7] = compound: NCC(=O)Nc1ccc(-n2nc(C(F)(F)F)cc2-c2ccc3c(ccc4ccccc43)c2)cc1
In short: as §1

vorinostat = compound: O=C(CCCCCCC(=O)Nc1ccccc1)NO [vorinostat]
In short: as §1

silmitasertib = compound: O=C(O)c1ccc2c(c1)nc(Nc1cccc(Cl)c1)c1ccncc12 [silmitasertib]
In short: as §1

[8] = compound: O=C1NC(=O)C(c2cnc3ccccn23)=C1c1cn2c3c(cc(F)cc13)CN(C(=O)N1CCCCC1)CC2
In short: as §1

entospletinib = compound: c1cn2cc(-c3ccc4cn[nH]c4c3)nc(Nc3ccc(N4CCOCC4)cc3)c2n1 [entospletinib]
In short: as §1

UniProt Q8TAT6, sequence (Q8TAT6 whole entry, looked up): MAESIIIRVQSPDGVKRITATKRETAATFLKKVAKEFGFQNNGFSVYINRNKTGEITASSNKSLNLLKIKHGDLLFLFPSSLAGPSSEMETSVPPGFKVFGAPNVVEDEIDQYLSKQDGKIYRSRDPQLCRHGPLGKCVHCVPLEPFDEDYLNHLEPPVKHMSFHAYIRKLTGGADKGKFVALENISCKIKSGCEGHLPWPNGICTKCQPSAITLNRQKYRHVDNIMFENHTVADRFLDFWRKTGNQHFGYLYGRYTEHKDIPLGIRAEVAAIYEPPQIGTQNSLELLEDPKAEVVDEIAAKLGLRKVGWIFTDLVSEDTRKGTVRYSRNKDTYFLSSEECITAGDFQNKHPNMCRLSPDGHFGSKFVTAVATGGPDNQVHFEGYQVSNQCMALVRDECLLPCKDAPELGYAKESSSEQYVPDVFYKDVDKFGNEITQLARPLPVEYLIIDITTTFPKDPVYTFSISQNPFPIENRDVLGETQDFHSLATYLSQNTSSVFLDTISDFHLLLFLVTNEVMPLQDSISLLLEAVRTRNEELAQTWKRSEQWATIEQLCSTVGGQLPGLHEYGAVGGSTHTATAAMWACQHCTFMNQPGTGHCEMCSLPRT
UniProt P18440, sequence (P18440 whole entry, looked up): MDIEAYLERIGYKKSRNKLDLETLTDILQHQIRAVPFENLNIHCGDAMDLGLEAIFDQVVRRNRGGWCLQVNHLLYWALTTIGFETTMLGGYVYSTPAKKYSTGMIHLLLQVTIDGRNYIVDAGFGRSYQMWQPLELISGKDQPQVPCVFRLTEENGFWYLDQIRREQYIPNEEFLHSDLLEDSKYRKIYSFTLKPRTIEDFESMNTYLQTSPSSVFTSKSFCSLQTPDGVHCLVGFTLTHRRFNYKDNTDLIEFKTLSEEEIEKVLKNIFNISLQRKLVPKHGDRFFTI
UniProt Q9Y5N5, sequence (Q9Y5N5 whole entry, looked up, one chain of several): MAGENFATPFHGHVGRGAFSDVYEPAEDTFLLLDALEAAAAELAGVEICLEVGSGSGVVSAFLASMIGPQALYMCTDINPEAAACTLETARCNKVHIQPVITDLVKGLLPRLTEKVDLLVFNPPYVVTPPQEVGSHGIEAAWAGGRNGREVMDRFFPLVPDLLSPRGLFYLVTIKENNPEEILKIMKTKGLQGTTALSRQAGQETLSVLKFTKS
UniProt Q9BZF3, sequence (Q9BZF3 whole entry, looked up): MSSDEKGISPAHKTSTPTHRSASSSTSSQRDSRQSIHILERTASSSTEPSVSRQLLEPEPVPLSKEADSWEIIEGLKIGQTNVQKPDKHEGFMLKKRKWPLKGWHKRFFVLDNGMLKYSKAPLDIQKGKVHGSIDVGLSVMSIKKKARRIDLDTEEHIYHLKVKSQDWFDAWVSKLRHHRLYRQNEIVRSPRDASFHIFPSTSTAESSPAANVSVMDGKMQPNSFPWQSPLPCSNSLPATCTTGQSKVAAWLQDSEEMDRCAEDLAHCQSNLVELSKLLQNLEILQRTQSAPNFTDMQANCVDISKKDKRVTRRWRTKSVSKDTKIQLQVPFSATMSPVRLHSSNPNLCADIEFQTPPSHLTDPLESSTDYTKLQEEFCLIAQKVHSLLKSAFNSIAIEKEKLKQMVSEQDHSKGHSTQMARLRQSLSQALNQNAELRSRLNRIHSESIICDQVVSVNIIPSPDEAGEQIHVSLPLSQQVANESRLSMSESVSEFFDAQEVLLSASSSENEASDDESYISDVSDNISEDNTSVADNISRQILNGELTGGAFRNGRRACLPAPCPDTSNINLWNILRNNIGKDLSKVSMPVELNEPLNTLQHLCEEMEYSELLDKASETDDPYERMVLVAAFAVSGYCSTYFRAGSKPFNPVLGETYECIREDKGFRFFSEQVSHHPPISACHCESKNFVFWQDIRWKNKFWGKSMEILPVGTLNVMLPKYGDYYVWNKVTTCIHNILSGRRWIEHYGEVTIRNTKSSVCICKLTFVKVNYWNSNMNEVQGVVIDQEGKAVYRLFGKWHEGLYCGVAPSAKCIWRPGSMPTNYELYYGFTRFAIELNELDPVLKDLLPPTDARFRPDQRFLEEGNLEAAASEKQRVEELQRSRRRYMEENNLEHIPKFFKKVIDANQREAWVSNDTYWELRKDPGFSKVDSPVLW
UniProt Q9BTC8, sequence (Q9BTC8 whole entry, looked up): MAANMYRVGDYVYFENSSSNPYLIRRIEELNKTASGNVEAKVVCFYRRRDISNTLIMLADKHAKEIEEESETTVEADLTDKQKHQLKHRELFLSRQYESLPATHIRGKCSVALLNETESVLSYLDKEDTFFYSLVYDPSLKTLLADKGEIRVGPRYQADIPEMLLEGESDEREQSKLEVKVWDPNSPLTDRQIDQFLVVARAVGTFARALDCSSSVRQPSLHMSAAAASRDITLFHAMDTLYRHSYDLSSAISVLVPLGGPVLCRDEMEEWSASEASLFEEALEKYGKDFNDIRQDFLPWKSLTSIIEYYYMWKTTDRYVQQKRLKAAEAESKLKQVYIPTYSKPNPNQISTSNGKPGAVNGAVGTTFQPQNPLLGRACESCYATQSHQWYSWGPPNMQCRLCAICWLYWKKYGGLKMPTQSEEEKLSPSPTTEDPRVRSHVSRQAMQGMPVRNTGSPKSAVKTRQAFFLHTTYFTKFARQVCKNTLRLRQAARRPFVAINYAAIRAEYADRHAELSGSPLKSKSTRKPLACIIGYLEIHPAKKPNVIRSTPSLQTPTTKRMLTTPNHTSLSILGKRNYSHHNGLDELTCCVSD
UniProt Q9NZT2, sequence (Q9NZT2 whole entry, looked up): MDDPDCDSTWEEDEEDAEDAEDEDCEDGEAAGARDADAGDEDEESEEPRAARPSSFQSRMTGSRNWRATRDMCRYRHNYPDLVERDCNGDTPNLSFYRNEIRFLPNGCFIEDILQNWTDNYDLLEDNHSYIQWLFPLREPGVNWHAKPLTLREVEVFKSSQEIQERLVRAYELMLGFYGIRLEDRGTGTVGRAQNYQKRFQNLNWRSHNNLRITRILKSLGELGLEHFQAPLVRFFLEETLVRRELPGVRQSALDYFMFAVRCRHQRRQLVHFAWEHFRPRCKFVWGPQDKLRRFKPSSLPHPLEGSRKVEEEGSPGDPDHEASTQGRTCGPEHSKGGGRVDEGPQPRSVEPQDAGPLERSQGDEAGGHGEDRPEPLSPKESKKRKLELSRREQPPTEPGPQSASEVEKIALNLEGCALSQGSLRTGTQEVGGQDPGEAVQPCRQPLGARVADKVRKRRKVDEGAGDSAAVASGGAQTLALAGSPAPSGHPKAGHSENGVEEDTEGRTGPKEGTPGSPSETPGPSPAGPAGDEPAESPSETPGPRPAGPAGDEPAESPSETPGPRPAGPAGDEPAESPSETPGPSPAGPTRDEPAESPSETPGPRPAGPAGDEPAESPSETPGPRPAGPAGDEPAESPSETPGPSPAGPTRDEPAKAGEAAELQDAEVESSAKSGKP
UniProt P00156, sequence (P00156 whole entry, looked up): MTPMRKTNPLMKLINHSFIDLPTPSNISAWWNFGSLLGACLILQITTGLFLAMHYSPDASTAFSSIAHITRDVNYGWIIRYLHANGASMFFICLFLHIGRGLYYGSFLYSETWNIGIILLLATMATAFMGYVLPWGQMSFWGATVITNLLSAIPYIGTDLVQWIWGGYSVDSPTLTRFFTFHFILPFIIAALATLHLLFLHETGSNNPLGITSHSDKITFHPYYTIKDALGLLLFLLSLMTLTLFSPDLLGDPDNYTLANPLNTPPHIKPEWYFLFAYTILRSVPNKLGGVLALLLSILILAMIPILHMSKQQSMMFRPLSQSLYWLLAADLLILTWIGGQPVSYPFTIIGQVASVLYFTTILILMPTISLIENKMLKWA
UniProt Q86W56, sequence (Q86W56 whole entry, looked up): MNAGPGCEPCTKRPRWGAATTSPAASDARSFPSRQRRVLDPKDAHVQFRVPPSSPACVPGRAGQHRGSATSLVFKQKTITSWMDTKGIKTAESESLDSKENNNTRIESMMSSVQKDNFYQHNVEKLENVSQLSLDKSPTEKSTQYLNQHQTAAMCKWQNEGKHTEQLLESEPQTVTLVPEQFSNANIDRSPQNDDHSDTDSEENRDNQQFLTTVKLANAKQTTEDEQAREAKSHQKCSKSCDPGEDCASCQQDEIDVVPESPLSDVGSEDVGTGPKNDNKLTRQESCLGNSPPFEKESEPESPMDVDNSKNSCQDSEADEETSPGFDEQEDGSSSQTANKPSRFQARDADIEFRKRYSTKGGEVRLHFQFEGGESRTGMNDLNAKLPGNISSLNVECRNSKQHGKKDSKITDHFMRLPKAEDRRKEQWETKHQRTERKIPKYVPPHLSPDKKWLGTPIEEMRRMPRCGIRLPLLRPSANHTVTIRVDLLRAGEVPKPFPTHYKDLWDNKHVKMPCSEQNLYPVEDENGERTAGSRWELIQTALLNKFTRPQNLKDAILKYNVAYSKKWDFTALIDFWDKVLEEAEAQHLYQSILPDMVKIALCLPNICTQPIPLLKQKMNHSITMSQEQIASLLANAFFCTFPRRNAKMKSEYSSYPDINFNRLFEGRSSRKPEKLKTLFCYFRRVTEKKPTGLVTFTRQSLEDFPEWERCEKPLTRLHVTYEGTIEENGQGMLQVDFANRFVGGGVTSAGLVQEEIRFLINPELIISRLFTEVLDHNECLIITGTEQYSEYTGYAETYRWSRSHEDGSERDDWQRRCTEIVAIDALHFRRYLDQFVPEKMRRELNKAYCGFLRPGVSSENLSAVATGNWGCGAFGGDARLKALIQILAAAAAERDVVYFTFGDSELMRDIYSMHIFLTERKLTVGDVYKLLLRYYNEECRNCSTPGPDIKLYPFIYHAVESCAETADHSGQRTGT

Target | log2 fold change (nilotinib) | log2 fold change [1] | log2 fold change (dasatinib) | log2 fold change [2] | log2 fold change [3] | log2 fold change (quisinostat) | log2 fold change (tipifarnib) | log2 fold change [4] | log2 fold change [5] | log2 fold change [6] | log2 fold change [7] | log2 fold change (vorinostat) | log2 fold change (silmitasertib) | log2 fold change [8] | log2 fold change (entospletinib)
NFATC1 (UniProt O95644) | -0.048 | -0.055 | 0.014 | 0.014 | 0.037 | -0.097 | 0.006 | 0.042 | -0.002 | -0.058 | 0.014 | -0.364 (active) | 0.07 | 0.033 | -0.047
NBN (UniProt O60934) | 0.004 | 0.013 | -0.019 | 0.037 | 0.03 | 0.011 | 0.005 | 0.046 | -0.024 | -0.015 | -0.009 | -0.21 (active) | 0.023 | -0.008 | -0.005
MYOM1 (UniProt P52179) | -0.127 | -0.078 | 0.058 | 0.039 | 0.023 | 0.115 | 0.01 | 0.083 | -0.016 | -0.035 | 0.062 | 0.055 | 0.014 | 0.292 | 0.028
PAN2 isoform 2 (UniProt Q504Q3) | 0.072 | 0.013 | -0.012 | 0.046 | 0.079 | -0.036 | -0.049 | 0.056 | 0.02 | -0.028 | 0.11 | -0.097 | 0.038 | -0.056 | 0.038
NCOR2 (UniProt C9J0Q5) | 0.09 | -0.034 | -0.082 | 0.043 | -0.015 | -0.034 | -0.045 | 0.047 | 0.025 | 0.022 | 0.093 | -0.27 (active) | -0.016 | 0.011 | -0.074
NCAPG2 (UniProt Q86XI2) | -0.002 | -0.035 | -0.078 | -0.024 | -0.015 | -0.092 | 0.003 | 0.061 | 0.045 | -0.031 | 0.002 | -0.598 (active) | 0.015 | -0.016 | 0.009
NAT1 (UniProt P18440) | -0.005 | -0.017 | -0.058 | -0.04 | 0.097 | -0.1 | -0.006 | 0.017 | -0.018 | -0.037 | -0.049 | 0.144 | 0.275 (active) | 0.032 | -0.04
MTA3 (UniProt Q9BTC8) | 0.034 | -0.059 | -0.005 | -0.019 | -0.017 | -0.061 | 0.009 | 0.03 | 0.005 | -0.047 | 0.021 | -0.278 (active) | -0.017 | -0.021 | 0.012
OGFR (UniProt Q9NZT2) | -0.016 | 0.021 | -0.022 | -0.005 | 0.042 | -0.004 | 0.04 | 0.02 | -0.001 | 0.028 | -0.036 | -0.285 (active) | 0.02 | -0.018 | -0.061
OSBPL3 isoform 2 (UniProt Q9H4L5) | 0.085 | -0.048 | -0.191 | -0.026 | 0.024 | -0.051 | -0.02 | 0.003 | 0.017 | -0.151 | -0.087 | -0.36 (active) | 0.402 (active) | 0.062 | 0.052
NCAPH2 (UniProt Q6IBW4) | -0.029 | 0 | -0.011 | -0.048 | 0.066 | 0.051 | -0.014 | 0.058 | 0.004 | 0.025 | 0.052 | -0.277 (active) | 0 | 0.037 | -0.008
MSH3 (UniProt P20585) | -0.007 | 0.034 | -0.03 | 0.028 | 0.014 | -0.037 | -0.001 | -0.003 | 0.011 | -0.035 | 0.044 | -0.316 (active) | 0.055 | -0.017 | 0.025
NPLOC4 isoform 2 (UniProt Q8TAT6) | -0.005 | 0.007 | 0.019 | 0.007 | 0.004 | -0.037 | 0 | -0.006 | 0.018 | -0.023 | 0 | 0.028 | -0.016 | 0.018 | 0.031
PARG (UniProt Q86W56) | 0.006 | 0.017 | -0.033 | 0.007 | -0.004 | -0.081 | -0.007 | 0.097 | 0.006 | 0.006 | 0.006 | -0.363 (active) | -0.035 | 0.018 | 0.006
NAA35 (UniProt Q5VZE5) | -0.019 | 0.014 | -0.005 | 0.009 | 0.01 | -0.075 | 0.034 | 0.001 | -0.035 | 0.016 | -0.04 | -0.308 (active) | 0.017 | 0.004 | 0.028
MT-CYB (UniProt P00156) | 0.063 | -0.081 | 0.16 | 0.011 | 0 | -0.131 | -0.184 | -0.003 | -0.037 | -0.06 | -0.064 | 0.158 | 0.031 | 0.118 | 0.174
MRPS31 (UniProt Q92665) | -0.005 | -0.002 | -0.034 | 0.034 | 0.002 | -0.046 | 0.015 | 0.022 | -0.026 | -0.014 | 0.058 | 0.021 | -0.046 | -0.001 | 0
NCKAP1L (UniProt P55160) | 0.001 | -0.017 | -0.034 | 0.072 | 0.005 | -0.034 | 0.032 | 0.055 | 0.017 | 0.023 | 0.288 | -0.444 (active) | -0.039 | -0.001 | 0.029
OSBPL6 isoform 5 (UniProt Q9BZF3) | 0.281 | 0.018 | -0.082 | -0.045 | 0.036 | -0.07 | -0.003 | 0.122 | 0.007 | -0.238 | -0.082 | -0.195 | 0.25 | -0.026 | 0.113
MTHFD1, A0A384N5Y3 | 0.005 | -0.018 | -0.081 | -0.008 | 0.032 | -0.044 | -0.02 | 0.039 | 0.008 | -0.017 | 0.036 | -0.243 (active) | 0.056 | 0.028 | 0.026
N6AMT1 (UniProt Q9Y5N5) | -0.009 | 0.1 | 0.002 | 0.018 | 0.013 | 0 | 0.06 | -0.013 | -0.027 | 0.037 | -0.043 | 0.076 | -0.025 | -0.007 | -0.011
